These results are taken from PubChem BioAssay AID1861 (The Scripps Research Institute Molecular Screening Center, 2009).

Out of some 290,000 compounds screened, about 3,100 (1.1%) were called active. Cut-off read from the data, not from the text of the source: active = inhibition above about 16% (passing the limit was not always enough); inactive = the rest. The entries come from a sample that favours actives as a whole.

Sequence of Neuropeptides B/W receptor type 1 (Homo sapiens) (P48145 whole entry, looked up): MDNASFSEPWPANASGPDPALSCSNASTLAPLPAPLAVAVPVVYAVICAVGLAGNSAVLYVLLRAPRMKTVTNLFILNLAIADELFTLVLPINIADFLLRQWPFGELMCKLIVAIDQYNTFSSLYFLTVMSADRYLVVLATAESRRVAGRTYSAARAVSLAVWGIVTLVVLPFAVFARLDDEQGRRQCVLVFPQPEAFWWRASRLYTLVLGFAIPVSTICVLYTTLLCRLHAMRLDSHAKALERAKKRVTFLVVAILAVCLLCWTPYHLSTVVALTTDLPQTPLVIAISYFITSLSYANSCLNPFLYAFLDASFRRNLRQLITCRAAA

This assay has as its target Neuropeptides B/W receptor type 1 (Homo sapiens) (UniProt P48145). The assay can be described thus: blockers of human neuropeptide B/W receptor 1 – cell-based, fluorescence, single concentration, primary screen (AID 1861).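 Note: cells stimulated with the agonist NPW; 0% = agonist with vehicle and 100% = vehicle without agonist.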 As to conditions: GPR7-expressing cells, fluorescence antagonist assay; at 4.4 µM; hits give high values.
On to `O=C(COc1ccc(Cl)cc1)NC(=S)Nc1ccccc1N1CCOCC1`, for which the inhibition (in general, the relative decrease from the control value, in per cent) is -6.56% (inactive).

`O=C(NCCCN1CCCCC1)c1ccc2c(c1)NC(=O)C(N1CCOCC1)S2` (centres undefined): the inhibition was -14.1% (inactive).

Consider `NC(=O)C1CCN(C(=O)/C(=C/c2ccco2)NC(=O)c2ccccc2)CC1`, for which the inhibition is -7.3% (inactive).

For the compound `COC(=O)CN1C(=O)[C@H]2[C@@H](/C=C/c3ccccc3)N3C(=O)CN(CC4CC4)C(=O)[C@@]3(Cc3ccccc3)[C@H]2C1=O`, the inhibition is -2.59% (inactive).

On to `COc1cccc(NC(=O)CN2CCN(c3nc(-c4cccc(OC)c4)cs3)CC2)c1`, for which the inhibition was -9.85% (inactive).

As to `Cc1ccc(NC(=O)C/C(N)=N/O)cc1Cl`, the inhibition is -9.83% (inactive).

As to `CCn1ccnc1CN(C)C(=O)c1cc(COc2ccc(-n3cncn3)cc2)on1`, the inhibition was -16.5% (inactive).

Consider `COc1ccc2c(CC(=O)N3CCc4cc(OC)c(OC)cc4C3)coc2c1`, for which the inhibition was 20.9% (active).

For the compound `CCOc1ccc(NC(=O)C2CCN(C(=O)N3CCOc4ccccc43)CC2)cc1`, the inhibition was 5.19% (inactive).

On to `S=C(NCCC1=CCCCC1)Nc1ccccc1`, for which the inhibition was 8.55% (inactive).

Consider `Cc1c(CN2CCC(n3nccc3NC(=O)CCc3ccccc3)CC2)cnn1C`, for which the inhibition was 0.34% (inactive).

Consider `COc1ccc(-c2nc3c(s2)CCc2onc(-c4ccc(OC)cc4)c2-3)cc1`, for which the inhibition was -14.6% (inactive).

With `CC1(C)CC(N2CCN(C(c3ccccc3)c3ccccc3)CC2)=CC(=[N+]2CCCCC2)C1`, the inhibition was 66% (active).

For `CC(C)OC(=O)CN1C(=O)C(=O)c2ccccc21`, the inhibition is -2.31% (inactive).

With `CC(=O)N(CCCN(C)C)c1nc2ccc(C)cc2s1`, the inhibition was -10.8% (inactive).

As to `O=C(Cc1ccccn1)c1ccc(O)cc1O`, the inhibition is 1.18% (inactive).

For `CN(CC(=O)NCCc1ccccn1)S(=O)(=O)c1ccc(Cl)cc1`, the inhibition is -4.58% (inactive).

In the case of `CN1C/C(=C/c2cccs2)C(=O)/C(=C\c2cccs2)C1`, the inhibition was -7.39% (inactive).

Turning to `O=C(OC1CCOC1=O)c1ccc(-c2nc3ccccc3s2)s1` (centres undefined), the inhibition was 13.3% (active).

Regarding `COc1cccc(/C=C2/SC(=S)N(CC(=O)NC3C=CS(=O)(=O)C3)C2=O)c1` (centres undefined), the inhibition was -2.21% (inactive).

For the compound `O=[N+]([O-])c1cccc(/C=N/Nc2ncc(Br)cn2)c1`, the inhibition was -6.1% (inactive).

As for `CCCCCc1ccc(-c2cn(Cc3ccc4ccccc4c3)nn2)cc1`, the inhibition was 2.3% (inactive).

On to `COc1ccc([N+](=O)[O-])cc1N(CC(O)Cn1nnc2ccccc21)S(=O)(=O)c1ccc(C)cc1` (centres undefined), for which the inhibition was -11.4% (inactive).

For the compound `CCN1C(=NCc2ccc(OC)cc2)N[C@@H](CCc2ccccc2)[C@H](C(=O)NCc2ccc(OC)cc2)[C@H]1C`, the inhibition is 14% (inactive).

Consider `S=C(NCCCc1ccccc1)Nc1ccc(Br)cc1`, for which the inhibition is -16.1% (inactive).

With `Cc1ccc2[nH]cc(CCNC(=O)C3CCCCC3)c2c1`, the inhibition is -3.83% (inactive).

As for `c1ccc(C2CNCc3c2ccc2ccccc32)cc1` (centres undefined), the inhibition is 38.9% (active).

For `CCc1ccc2nc(N(CCCN(C)C)C(=O)c3ccc4c(c3)OCCO4)sc2c1`, the inhibition was 22.4% (active).

Take `CCN(CC)S(=O)(=O)c1ccc(NC(=O)c2cnc(C)cn2)cc1`: the inhibition was -18.4% (inactive).

As for `CCOc1ncccc1C(=O)NCCc1ccc(OC)cc1`, the inhibition was 24.6% (active).

As to `Cc1ccc(SCc2c(C(=O)N/N=C/c3cccnc3)nnn2-c2nonc2N)cc1`, the inhibition was -12% (inactive).

In the case of `CCCC(=O)N1CCc2[nH]c3ccccc3c2C1`, the inhibition is 1.42% (inactive).

Take `CN(Cc1ccccc1)c1nc2c(c(=O)[nH]c(=O)n2C)n1CCSc1nc2ccccc2[nH]1`: the inhibition was -4.5% (inactive).

As to `CNS(=O)(=O)c1cccc(C(=O)NC2CCCc3ccccc32)c1` (centres undefined), the inhibition was -8.59% (inactive).

As to `Oc1cccc(/C=N/Nc2ccc(Cl)nn2)c1O`, the inhibition is 43.7% (active).

On to `Cc1ccc(S(=O)(=O)NCC2CCC(C(=O)N3CCOCC3)CC2)cc1` (centres undefined), for which the inhibition was -4.78% (inactive).

Take `COC(=O)c1ccc(CN2CCCC(C(=O)Nc3cccc(-n4cnnn4)c3)C2)cc1` (centres undefined): the inhibition was -3.8% (inactive).

As to `OC(COc1ccc2ccccc2c1)CN1CCOCC1` (centres undefined), the inhibition was -2.78% (inactive).

On to `CCc1ccc(NC(=O)CN2C(=O)COc3ccc(S(=O)(=O)N4CCCC4)cc32)cc1`, for which the inhibition is -5.64% (inactive).

`O=C(COc1ccc([N+](=O)[O-])cc1)Nc1cccc(C(=O)Nc2ccccc2C(=O)O)c1`: the inhibition was -9.29% (inactive).

Consider `Cc1ccc(NC2=C(Cl)C(=O)OC2OC(=O)c2ccccc2C)cc1` (centres undefined), for which the inhibition is 36.4% (active).

As for `O=C(CC1C(=O)NCCN1CC(c1ccccc1)c1ccccc1)NCC1CCOCC1` (centres undefined), the inhibition is -12.4% (inactive).

Take `COc1ccc(/C=C(\C#N)c2c[nH]c3ccccc23)cc1`: the inhibition is 17.2% (inactive).

Regarding `Cc1ccc(N2C(=O)C3C4C=CC(CC4)C3C2=O)cc1Cl` (centres undefined), the inhibition is -5.89% (inactive).

Regarding `O=C(NC1CCCC1)C(c1ccco1)N(C(=O)c1csnn1)c1ccccc1` (centres undefined), the inhibition was -7.05% (inactive).

For `OC(CNCc1ccc2c(c1)OCO2)COc1ccccc1` (centres undefined), the inhibition was -0.63% (inactive).

Turning to `Cc1cccc(NC(=O)COC(=O)CCc2ccccc2)c1C`, the inhibition was -16.3% (inactive).

Regarding `CN(C)CCCN(C(=O)c1ccc(S(=O)(=O)N2CCCc3ccccc32)cc1)c1nc2ccc(F)cc2s1`, the inhibition is 41.8% (active).

As to `C=CCC1(CC=C)CCCN1C(=O)c1cc(COc2ccc(-n3cncn3)cc2)on1`, the inhibition is 29.1% (active).

Regarding `O=C(O)CN1CCN(C(c2ccccc2)c2ccccc2)CC1`, the inhibition is -8.01% (inactive).

On to `CCc1ccc(N(C(=O)c2csnn2)C(C(=O)NC2CCCCC2)c2ccncc2)cc1` (centres undefined), for which the inhibition was 22.7% (active).

For `O=C(CSc1nc2cccnc2n1Cc1ccccc1)N1CCc2ccccc21`, the inhibition was -12% (inactive).

With `Cc1nc2ccc(S(=O)(=O)N(C)CC(=O)NC(C)c3ccccc3)cc2s1` (centres undefined), the inhibition was 2.55% (inactive).

Regarding `N#CC1=C(SCc2ccccc2)NC(=O)C(C#N)C12CCCC2` (centres undefined), the inhibition was -8.17% (inactive).

Consider `O=C(NCc1ccc2c(c1)OCO2)C(=O)NCC1OCCN1S(=O)(=O)c1ccc(F)cc1` (centres undefined), for which the inhibition is -11.7% (inactive).

Consider `COc1ccc(C(=O)NC(C)c2nccs2)cc1OC1CCN(C(C)C)CC1` (centres undefined), for which the inhibition was -9.73% (inactive).

Consider `CC(C)N1CCC(NC(=O)Nc2ccccc2)CC1`, for which the inhibition is -11.8% (inactive).

For `Clc1ccc(C2CC(c3cccs3)n3ncnc3N2)cc1Cl` (centres undefined), the inhibition was 24.9% (active).

As to `CN(C)CCCNC(=S)N1CCN(c2nc(-c3ccccc3)cs2)CC1`, the inhibition was 5.73% (inactive).
